# Experimental data from PMC11995724, “Antibiotic target discovery by integrated phenotypic and activity-based profiling of electrophilic fragments” (Cell chemical biology, 2025).
# The campaign covered roughly 3,200 compounds. About 110 (3.4%) showed an effect of 50% or more. This excerpt belongs to a sample that is enriched for strong results.
# System: T1, V. cholerae SAD30
# T1 construct: SAD30
# Design: species or system S. aureus MSSA476 (TSB) or V. cholerae SAD30 (LB); 384-well bacterial growth screen at 25 uM, OD600 relative to DMSO control
# Settings: relative growth, OD600, LB; 25 µM; inhibitor
row,SMILES,% of control remaining [%]
1,"O=C(CCl)Nc1ccccc1F [4-M16, 2-chloro-N-(2-fluorophenyl)acetamide]",98.3394
2,"Cc1cc(C(=O)CCl)c(C)n1-c1cccc(Cl)c1 [10-N18, 2-chloro-1-[1-(3-chlorophenyl)-2,5-dimethyl-1H-pyrrol-3-yl]ethan-1-one]",92.4216
3,"C=CC(=O)N1CCC(C(=O)N2CCC[C@H]2c2ncn[nH]2)CC1 [2-D12, 1-{4-[(2S)-2-(1H-1,2,4-triazol-5-yl)pyrrolidine-1-carbonyl]piperidin-1-yl}prop-2-en-1-one]",91.1223
4,"CN(C)C(=O)c1csc(C(=O)CCl)c1 [10-I07, 5-(2-chloroacetyl)-N,N-dimethylthiophene-3-carboxamide]",105.981
5,"CC(CO)(Cc1ccc(F)cc1)NC(=O)CCl (stereo not drawn) [7-F06, 2-chloro-N-{2-[(4-fluorophenyl)methyl]-1-hydroxypropan-2-yl}acetamide]",78.5065
6,"O=C(CCl)N(Cc1ccccc1)Cc1ccc(F)cc1 [5-I06, N-benzyl-2-chloro-N-[(4-fluorophenyl)methyl]acetamide]",81.2021
7,"O=C(CCl)NCCS(=O)(=O)N1CCc2ccccc21 [6-H04, 2-chloro-N-[2-(2,3-dihydro-1H-indole-1-sulfonyl)ethyl]acetamide]",103.138
8,"O=C(CCl)Nc1cccc(S(=O)(=O)N2CCOCC2)c1 [4-P08, 2-chloro-N-[3-(morpholine-4-sulfonyl)phenyl]acetamide]",121.458
9,"N#CC(=Cc1ccccc1Cl)C(=O)Nc1cccc2ncccc12 [8-C15, 3-(2-chlorophenyl)-2-cyano-N-(quinolin-5-yl)prop-2-enamide]",75.9347
10,"C=CC(=O)Nc1ccc(Cl)cc1F [1-I10, N-(4-chloro-2-fluorophenyl)prop-2-enamide]",88.0419
11,"Cl.O=C(CCl)Nc1ccccn1 [5-B14, 2-chloro-N-(pyridin-2-yl)acetamide hydrochloride]",98.0141
12,"CC(Cl)C(=O)N1CCN(Cc2ccc3ccccc3n2)CC1 (stereo not drawn) [7-A15, 2-chloro-1-{4-[(quinolin-2-yl)methyl]piperazin-1-yl}propan-1-one]",80.0925
13,"CCS(=O)(=O)N1CCc2cc(C(=O)CCl)ccc21 [10-E18, 2-chloro-1-[1-(ethanesulfonyl)-2,3-dihydro-1H-indol-5-yl]ethan-1-one]",27.8979
14,"CC(Cl)C(=O)Nc1c(C(C)C)cccc1C(C)C (stereo not drawn) [4-B15, N-[2,6-bis(propan-2-yl)phenyl]-2-chloropropanamide]",91.4384
15,"O=C(CCl)Cc1ccc(F)cc1Cl [10-E19, 1-chloro-3-(2-chloro-4-fluorophenyl)propan-2-one]",21.0403
16,"COc1ccccc1CN1C(=O)C=CC1=O [10-P21, 1-[(2-methoxyphenyl)methyl]-2,5-dihydro-1H-pyrrole-2,5-dione]",42.8599
17,"CC(Cl)C(=O)Nc1ccc(S(=O)(=O)N2CCCCC2)cc1 (stereo not drawn) [4-A12, 2-chloro-N-[4-(piperidine-1-sulfonyl)phenyl]propanamide]",95.234
18,"C=CC(=O)NCC(c1c(F)cccc1F)N1CC(C)OC(C)C1 (stereo not drawn) [1-I13, N-[2-(2,6-difluorophenyl)-2-(2,6-dimethylmorpholin-4-yl)ethyl]prop-2-enamide]",82.5112
19,"O=CN1CCc2cc(C(=O)CCl)ccc21 [10-K20, 5-(2-chloroacetyl)-2,3-dihydro-1H-indole-1-carbaldehyde]",27.1186
20,"Cc1ccc(C(=O)C(C)Cl)cc1C (stereo not drawn) [10-B20, 2-chloro-1-(3,4-dimethylphenyl)propan-1-one]",99.2792
21,"O=C(CCl)NCC(F)(F)c1cccnc1 [6-C21, 2-chloro-N-[2,2-difluoro-2-(pyridin-3-yl)ethyl]acetamide]",97.8292
22,"Cc1n[nH]c(C)c1C=C(C#N)C(=O)Nc1cc(Cl)cc(Cl)c1 [8-M08, 2-cyano-N-(3,5-dichlorophenyl)-3-(3,5-dimethyl-1H-pyrazol-4-yl)prop-2-enamide]",68.3209
23,"CS(=O)(=O)c1ccc(CNC(=O)CCl)cc1 [6-O12, 2-chloro-N-[(4-methanesulfonylphenyl)methyl]acetamide]",95.2507
24,"CCn1cc(N2C(=O)C=CC2=O)cn1 [10-I21, 1-(1-ethyl-1H-pyrazol-4-yl)-2,5-dihydro-1H-pyrrole-2,5-dione]",56.731
25,"O=C(CCl)NCCCc1ccccc1 [4-N04, 2-chloro-N-(3-phenylpropyl)acetamide]",112.487
26,"CCOc1ccc(N2C(=O)C=CC2=O)cc1 [10-A14, 1-(4-ethoxyphenyl)-2,5-dihydro-1H-pyrrole-2,5-dione]",23.3781

row,SMILES,% of control remaining [%]
1,"O=C(CCl)NCCOc1cccc(F)c1 [6-G03, 2-chloro-N-[2-(3-fluorophenoxy)ethyl]acetamide]",108.75
2,"CCc1nocc1CN(C)C(=O)CCl [5-B11, 2-chloro-N-[(3-ethyl-1,2-oxazol-4-yl)methyl]-N-methylacetamide]",90.6168
3,"Cc1cccc2nc(C3CCN(C(=O)C(C)Cl)CC3)oc12 (stereo not drawn) [7-M12, 2-chloro-1-[4-(7-methyl-1,3-benzoxazol-2-yl)piperidin-1-yl]propan-1-one]",63.8361
4,"CC(Cl)C(=O)N1N=C(c2ccc(Cl)cc2)CC1c1ccco1 (stereo not drawn) [5-H18, 2-chloro-1-[3-(4-chlorophenyl)-5-(furan-2-yl)-4,5-dihydro-1H-pyrazol-1-yl]propan-1-one]",49.4273
5,"C=CC(=O)Nc1cc(NC(=O)C2CCC2)ccc1F [2-E10, N-[4-fluoro-3-(prop-2-enamido)phenyl]cyclobutanecarboxamide]",92.0486
6,"Cn1nc(C(F)(F)F)cc1CN(C(=O)CCl)C1CCCC1 [5-C16, 2-chloro-N-cyclopentyl-N-{[1-methyl-3-(trifluoromethyl)-1H-pyrazol-5-yl]methyl}acetamide]",89.1037
7,"O=C(CCl)Cc1ccc(Cl)c(Cl)c1 [10-E15, 1-chloro-3-(3,4-dichlorophenyl)propan-2-one]",25.5601
8,"C=CC(=O)N1CCC(C(=O)NCCC2(O)CCCOC2)CC1 (stereo not drawn) [2-B04, N-[2-(3-hydroxyoxan-3-yl)ethyl]-1-(prop-2-enoyl)piperidine-4-carboxamide]",101.004
9,"CN(C)CCN1C(=O)C=CC1=O [10-G11, 1-[2-(dimethylamino)ethyl]-2,5-dihydro-1H-pyrrole-2,5-dione]",99.9026
10,"CC(=O)Nc1cccc(N2C(=O)C=CC2=O)c1 [10-D09, N-[3-(2,5-dioxo-2,5-dihydro-1H-pyrrol-1-yl)phenyl]acetamide]",85.564
11,"Cc1cc(CO[C@H]2CC[C@H](NC(=O)CCl)CC2)on1 [6-K19, 2-chloro-N-[(1r,4r)-4-[(3-methyl-1,2-oxazol-5-yl)methoxy]cyclohexyl]acetamide]",92.9756
12,"COc1ccc(N2C(=O)C=CC2=O)c([N+](=O)[O-])c1 [10-L11, 1-(4-methoxy-2-nitrophenyl)-2,5-dihydro-1H-pyrrole-2,5-dione]",30.3916
13,"NC(=O)c1coc(C(=O)CCl)c1 [10-C05, 5-(2-chloroacetyl)furan-3-carboxamide]",96.1621
14,"CC(Cl)C(=O)Nc1c(Cl)cccc1Cl (stereo not drawn) [4-B16, 2-chloro-N-(2,6-dichlorophenyl)propanamide]",102.653
15,"C=CC(=O)NC1(c2nc(C3CC3)cc(=O)[nH]2)CCCCC1 [3-H13, N-[1-(4-cyclopropyl-6-oxo-1,6-dihydropyrimidin-2-yl)cyclohexyl]prop-2-enamide]",88.7374
16,"CCn1nc(C)c(CN(C)C(=O)CCl)c1C [5-A10, 2-chloro-N-[(1-ethyl-3,5-dimethyl-1H-pyrazol-4-yl)methyl]-N-methylacetamide]",104.907
17,"CC(Cl)C(=O)Nc1ccc(F)c(F)c1F (stereo not drawn) [4-O08, 2-chloro-N-(2,3,4-trifluorophenyl)propanamide]",95.579
18,"CC(Cl)C(=O)N1CCCC(n2ccc(C(F)(F)F)n2)C1 (stereo not drawn) [7-A08, 2-chloro-1-{3-[3-(trifluoromethyl)-1H-pyrazol-1-yl]piperidin-1-yl}propan-1-one]",84.3218
19,"NS(=O)(=O)c1cccc(N2C(=O)C=CC2=O)c1 [10-I05, 3-(2,5-dioxo-2,5-dihydro-1H-pyrrol-1-yl)benzene-1-sulfonamide]",102.396
20,"C=CC(=O)N[C@H]1CCN(S(=O)(=O)c2ccccc2)C1 [3-P11, N-[(3S)-1-(benzenesulfonyl)pyrrolidin-3-yl]prop-2-enamide]",106.205
21,"O=C(CCl)c1ccc(Cl)c(Cl)c1 [10-L16, 2-chloro-1-(3,4-dichlorophenyl)ethan-1-one]",0
22,"O=C1C=CC(=O)N1c1ccc(F)c(Cl)c1 [10-D15, 1-(3-chloro-4-fluorophenyl)-2,5-dihydro-1H-pyrrole-2,5-dione]",25.716
23,"C=CC(=O)NCc1c(Cl)c(C(F)(F)F)nn1C [2-J07, N-{[4-chloro-1-methyl-3-(trifluoromethyl)-1H-pyrazol-5-yl]methyl}prop-2-enamide]",87.88
24,"O=C1C=CC(=O)N1CCc1ccccc1 [10-E20, 1-(2-phenylethyl)-2,5-dihydro-1H-pyrrole-2,5-dione]",27.5862
25,"COc1ccc(-n2c(C)c(C)c(C#N)c2NC(=O)CCl)cc1 [4-F20, 2-chloro-N-[3-cyano-1-(4-methoxyphenyl)-4,5-dimethyl-1H-pyrrol-2-yl]acetamide]",105.413
